# PDI turbidity – blocks human protein disulfide isomerase activity; AID 588391; inhibition, % at 10 µM; P07237; PDI insulin aggregation turbidity, A650, 90 min; actives 0.052% (n = 350,000);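 active means mean inhibition across replicates of 30% or more, whatever share of single replicates reach that level; inconclusive means mean inhibition below 30% while every single replicate reaches 30%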
# ERp5 block – ERp5 (human) disulfide isomerase inhibition | AID 651711 | Q15084 | ERp5 insulin aggregation, absorbance 650 nm, 90 min | actives 0.05% (n = 350,000) | inhibition, % at 9.99 µM;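 active means mean replicate inhibition above about 25%, with every replicate also reaching it, limit read from the data, passing the limit was not always enough; inconclusive means only one of those two criteria met; inactive means neither criterion met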
# Target sequence (Q15084 whole entry, looked up): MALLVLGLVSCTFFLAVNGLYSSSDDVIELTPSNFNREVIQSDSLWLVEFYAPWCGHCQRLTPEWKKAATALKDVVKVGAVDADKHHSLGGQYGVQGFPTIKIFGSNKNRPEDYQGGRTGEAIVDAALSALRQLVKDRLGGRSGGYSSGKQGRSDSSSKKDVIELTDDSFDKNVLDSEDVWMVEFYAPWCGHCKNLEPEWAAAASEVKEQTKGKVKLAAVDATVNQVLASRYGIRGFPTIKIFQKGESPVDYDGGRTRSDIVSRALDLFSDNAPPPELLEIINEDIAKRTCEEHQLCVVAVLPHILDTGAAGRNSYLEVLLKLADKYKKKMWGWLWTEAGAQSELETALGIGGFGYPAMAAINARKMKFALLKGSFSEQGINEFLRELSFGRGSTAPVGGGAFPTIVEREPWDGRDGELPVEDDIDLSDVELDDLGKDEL
# Vif inh – inhibitors of HIV Vif. HEK293T cells, Vif self-association by quenched fluorescence, imaging, 24 h. inhibition, % at 7.49 µM. actives 0.35% (n = 340,000). AID 602346; in the data active means inhibition above about 50%, passing the limit was not always enough; inconclusive means no clear call, values can overlap the other calls; inactive means below about 31%
# AI-2 QS mod – modulates the Vibrio harveyi AI-2 quorum sensing system. Vibrio harveyi JMH597 AI-2 luminescence/OD600 ratio, 9 h; stronger effect = lower value; strain lacks LuxN and CqsS sensors; 0 = neutral-control median. activity change, % at 7.5 µM. actives 0.4% (n = 300,000); in the data active means activity change below about -75%, passing the limit was not always enough; inconclusive means no clear call, values can overlap the other calls;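 further: luminescence divided by OD600 gain over 9 h not by final OD600 alone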
# PvdQ inh – P. aeruginosa PvdQ acylase inhibition | purified PvdQ acylase, fluorescence plate reader | inhibition, % at 10 µM | actives 0.063% (n = 340,000) | AID 488965; in the data active means inhibition above about 30%, passing the limit was not always enough; inconclusive means no clear call, values can overlap the other calls;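 further: 0% = vehicle neutral wells and 100% = reference inhibitor wells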
# * marks the source's active call; other numbers are inactive results; ? = inconclusive; nt = no result given. Sampled rows, rich in hits. Any-hit rate of the full collection: about 0.64%.
SMILES,PDI turbidity,ERp5 block,Vif inh,AI-2 QS mod,PvdQ inh
C/C=C/c1ccc2c(c1)O[C@@H](CN(C)S(C)(=O)=O)[C@H](C)CN([C@H](C)CO)S2(=O)=O,nt,88.3*,nt,nt,nt
Cc1noc(C)c1NC(=O)N[C@@H]1C=C[C@H](CC(=O)NCCCN(C)C)O[C@@H]1CO,nt,3.9,nt,nt,nt
CNC(=O)C[C@@H]1CC[C@H]2[C@@H](COc3ccc(NC(=O)c4cccc(F)c4)cc3C(=O)N2C)O1,nt,0.0,nt,nt,nt
O=C(NNC(=O)c1ccc2ccccc2c1)Nc1ccc(F)cc1,3.7,26.0*,1.0,6.0,-12.4
Cc1cccc(Nc2nc(N)nc(CCl)n2)c1,0.4,-3.7,141.9*,13.1,-15.1
COc1ccc([N+](=O)[O-])c(S(=O)(=O)c2ccc(Cl)cc2)n1,-1.3,-8.6,-33.5,-145.0*,-17.0
O=C(O)c1ccc(N/N=C/c2c(F)cccc2Cl)cc1,12.0,-1.1,8.0,-78.6*,18.1
CCN1[C@@H]2c3ccc(-c4ccccc4)c(=O)n3C[C@H]1[C@H](CO)[C@H]2C(=O)NCCCN1CCOCC1,nt,-0.8,nt,nt,nt
CNC[C@H]1Oc2ccc(NC(=O)Nc3ccc4c(c3)OCO4)cc2CC(=O)N([C@@H](C)CO)C[C@@H]1C,nt,4.0,nt,nt,nt
C[C@H](CO)N1C[C@H](C)[C@@H](CN(C)S(=O)(=O)c2ccc(F)cc2)Oc2c(NS(=O)(=O)c3ccccc3)cccc2C1=O,18.1,-0.9,-2.6,nt,-10.6
Cc1c(C)[n+](=O)c2c(n1[O-])CCC2,-0.6,nt,4.6,11.6,-7.1
C=C1CCCC2OC(CC3=CC4/C(C)=C/CC(C)CC(/C=C(\C)C(O)C5CC(O)C(O)C(CCC(O)/C=C/C(C)=C/CCC6=NCCC(C3)C64C)O5)OC(=O)CC3OC(C(O)C1)C(O)C3O)CC(O)C2O (stereo not given),nt,0.5,118.2*,nt,nt
Cc1ccc(NC(=O)CNCc2cccs2)cc1Br,-20.7,5.9,-0.3,-76.2*,-4.1
O=C(NC1(C(=O)NC2CCCCC2)CCCCC1)c1ccc2c(c1)OCO2,11.4,nt,8.3,4.4,-3.0
O=C(Nc1ccc(-c2nc3ccc(NC(=O)c4cccs4)cc3[nH]2)cc1)c1cccs1,-0.7,nt,79.5*,16.9,-0.7
COc1cccc2sc(Nc3nnc(-c4cccs4)o3)nc12,19.4,nt,0.0,-165.2*,8.4
COc1ccc(S(=O)(=O)N(C)C[C@@H]2Oc3ccc(NC(=O)Cn4cnnn4)cc3CC(=O)N([C@H](C)CO)C[C@@H]2C)cc1,nt,13.0,nt,nt,nt
CC(=O)c1ccc(NC(=O)CNCc2cccs2)cc1,1.4,-2.2,9.3,-10.7,1.7
CCOc1ccc(S(=O)(=O)NCc2ccccn2)cc1NC(=O)c1ccccc1,-1.2,1.2,54.1*,13.9,-12.6
COc1cc(C2C3=C(COC3=O)Oc3cc4c(cc32)OCO4)cc(OC)c1OC (stereo not given),-7.4,-7.7,0.3,nt,-6.4
Cc1noc(C)c1NC(=O)N(C)C[C@@H]1Oc2ccc(NC(=O)Nc3cccc4ccccc34)cc2C(=O)N([C@@H](C)CO)C[C@@H]1C,nt,5.5,nt,nt,nt
CC1CCCC(C)N1C(=O)CSc1nnc(NC(=O)c2cccs2)s1 (stereo not given),-3.4,nt,108.5*,26.6,-13.6
Cc1occc1C(=O)N/N=C/C1=C(N2CCOCC2)C(=C/c2ccc(Cl)cc2Cl)/CC1,-4.8,-1.2,132.8*,nt,-13.5
COc1cccc(Nc2nc(CN3CCOCC3)nc3sc4c(c23)CCCC4)c1,3.8,-0.6,95.7*,30.5,6.3
C[C@H](CO)N1C[C@H](C)[C@H](CN(C)CC2CCCCC2)Oc2ccc(NC(=O)Nc3cccc4ccccc34)cc2C1=O,nt,-2.4,nt,nt,nt
SMILES,PDI turbidity,ERp5 block,Vif inh,AI-2 QS mod,PvdQ inh
CCOc1ccc(CNC2CCCc3ccccc32)cc1 (stereo not given),6.1,8.2,5.6,14.8,38.4*
Nc1ccc(C(=O)NN2C(=O)[C@H](Cl)C2c2ccc(Cl)cc2)cc1 (stereo not given in full),56.1*,2.9,10.0,nt,-6.5
COc1c(O)c(O)c2oc(-c3ccccc3)cc(=O)c2c1OC,nt,1.5,-2.6,32.1,10.9
Cc1[nH]nc(C(F)(F)F)c1CCC(=O)NC1CCCCCC1,-14.4,-1.4,58.5*,nt,4.2
Cc1ccc(C(=O)NC(N2CCCC2)C(Cl)(Cl)Cl)cc1 (stereo not given),-8.4,nt,56.4*,13.9,-2.5
COc1cc(C(=O)Nc2sc3c(c2C(=O)O)CCC(C)C3)cc(OC)c1OC (stereo not given),-5.3,-3.2,122.3*,1.7,0.5
O=C(NNC(=S)NC(=O)c1cccnc1)c1ccc(F)cc1,15.2,3.9,12.9,-83.5*,5.7
N#C[C@H]1[C@H](c2ccccc2C2=CCCC2)[C@@H](CO)N1C(=O)CN1CCOCC1,nt,2.9,nt,nt,nt
